# A selection: hits, their analogues and other compounds. The true share with any hit is near 19%.
# HT1080 IDH1KD tx: HT-1080 IDH1 knockdown cell toxicity (counter line); HT-1080 IDH1 knockdown viability, ATP luminescence, 48 h; AID 686971; hit rate 2% among 360,000; Potency, µM (series often up to 46.1 µM), inactives show at the highest dose activity, negative = toxicity, hits mostly cytotoxic;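 note: potency is the fitted concentration of half-maximal effect; 0% = DMSO wells and -100% = cell-free medium wells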
#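 After a 2 h attachment period, IDH1KD HT-1080 cells took pin-transferred compound for 48 h at 37 °C; ATP-based luminescence after 10 min room-temperature reagent incubation reported viability.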
# DT40 TDP1 CPT: growth inhibition of DT40 Tdp1-/-;hTDP1 cells with camptothecin (screen for TDP1 inhibitors); hit rate 12% among 420,000; chicken DT40 Tdp1-/-;hTDP1 cells + 20 nM CPT, ATP luminescence, 48 h; Potency, µM (doses to about 46.2 µM), without a hit: at the top dose activity change, negative = growth inhibition, usual class: inhibitors; AID 686979; note: potency is the fitted concentration of half-maximal effect; nearly all actives have a fitted effect of over 55% in size
#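 Chicken DT40 Tdp1-/- cells complemented with human TDP1, 400 cells/well, exposed to compounds plus 20 nM camptothecin for at least 48 h at 37 C; viability read as ATP content by CellTiter-Glo luminescence.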
# HT1080NT lethal: kills 2HG-producing HT-1080-NT fibrosarcoma cells. Potency, µM (top dose mostly 46.1 µM), for the others: top-dose activity, negative = less viability, actives largely listed as cytotoxic. HT-1080-NT fibrosarcoma viability, CellTiter-Glo ATP luminescence, 48 h. hit rate 1.6% among 360,000;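 note: NT is the 2HG producing partner of a matched IDH1 knockdown line; potency is the fitted concentration of half-maximal effect; 0% = DMSO-treated cells and -100% = media-only wells without cells; nearly all actives have a fitted effect of over 55% in size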
#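 Compounds were tested in concentration-response format on HT-1080-NT cells for 48 hours at 37 degrees C. Cell viability came from CellTiter-Glo luminescence; curves were classified by r2, response magnitude and activity.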
# TDP1 cell noCPT: qHTS for Inhibitors of human tyrosyl-DNA phosphodiesterase 1 (TDP1): qHTS in cells in absence of CPT; Potency, µM (titrated, usually from 46.2 µM), inactives show at the highest dose activity change, negative = growth inhibition, most hits filed as inhibitors; DT40 Tdp1-/- hTDP1 cells, no CPT, ATP luminescence, 48 h; hit rate 15% among 420,000; AID 686978, 2013; note: potency is the fitted concentration of half-maximal effect; nearly all actives have a fitted effect of over 55% in size
#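 Chicken DT40 Tdp1-/- cells stably complemented with human TDP1 were seeded at 400 cells/well with DMSO in place of 20 nM camptothecin. After compound pinning, cells grew at least 48 hr at 37 °C; viability read by CellTiter-Glo luminescence.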
# IL1B secr inh: blocks inflammasome-driven IL-1 beta release | THP-1 LPS/ATP IL-1B secretion, AlphaLISA, 16 h; active compounds read low | activity change, % at 57.5 µM | hit rate 4.7% among 360,000; in the data active = activity change below about -50%; inconclusive = mostly about -30% to -49%
#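 Secreted IL-1B measured by AlphaLISA bead assay after 16 h compound exposure of THP-1 cells; compounds (final up to 57.5 uM) added 1 h before LPS (250 ng/mL) and ATP (1.25 mM) stimulation; lower signal means less secretion.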
# Numbers without * were called inactive; ? = inconclusive; nt = no result given. Unless noted, calls come from the whole dose curve; as a rule, active = well fitted curve in the direction sought with a large enough effect; inconclusive = small, poorly fitted or top-dose-only effect, or another doubt; inactive = no such curve, though single readings can be large; an effect the other way counts as inactive or inconclusive. Unless noted, % is set by controls: 0 for no effect and ±100 for the full control effect.
SMILES,HT1080 IDH1KD tx,DT40 TDP1 CPT,HT1080NT lethal,TDP1 cell noCPT,IL1B secr inh
CCN(CC)c1ncnc2c1ncn2Cc1c(Cl)cccc1Cl,?,?,-27%,?,-8
CC(C)(C)C1CCc2c(sc(NC(=O)CCC(=O)O)c2C(=O)Nc2ccccc2C(F)(F)F)C1 (stereo not drawn),nt,16µM*,nt,21µM*,nt
COCCCN=Cc1c(-c2ccccc2)[nH]n(-c2nc3ccccc3s2)c1=O,0%,26µM*,-14%,?,?
CC(C)Cn1c(N)c(C(=O)CSc2nc3ncc(Cl)cc3[nH]2)c(=O)n(C)c1=O,-11%,?,-3%,16µM*,?
CN1CCN(C(=O)C(=O)Nc2c3c(nn2-c2ccc(F)cc2)CSC3)CC1,nt,2%,nt,-3%,nt
CC1(C)Cc2nc(Cl)c(C(N)=O)cc2CO1,5%,-12%,6%,-6%,-15
c1cnc2ccc(C(c3nnnn3C3CCCC3)N3CCN(c4nc5ccccc5s4)CC3)cc2c1 (stereo not drawn),-11%,?,-4%,?,-53*
CC1CCN(CC(=O)N2CC(=O)Nc3ccccc32)CC1,7%,-5%,12%,15%,-2
Cc1ccc(C)c(N2CCN(CCCNC(=O)c3ccc4nc(CCc5ccccc5)oc4c3)CC2)c1,nt,3.7µM*,nt,4.1µM*,nt
Cc1ccc2cc(C#N)c(N3CCCN(C(=S)NCCCN(C)C)CC3)nc2c1,21µM*,16µM*,21µM*,15µM*,?
COCCOC(=O)c1c(C)oc2ccc(NS(=O)(=O)c3cccs3)cc12,-1%,7%,0%,-4%,0
CCN(CC)C(=O)C1=C(C)N(Cc2ccccc2)C(=O)C(CC(=O)NCc2cccs2)C1 (stereo not drawn),6%,?,3%,-28%,-12
COc1ccccc1C(=O)NC1CCN(C(=S)NCCc2ccccc2)CC1,3%,-4%,-2%,-28%,-77*
COc1ccc(-c2cc(-c3n[nH]c(=S)n3-c3ccccc3OC)[nH]n2)cc1,8%,-10%,15%,-14%,14
COc1ccc(NC(=O)CSc2nc3cccnc3n2C)cc1,-7%,-14%,-5%,-55%,-11
O=C(/C=C/c1ccccc1)NC(NC(=S)Nc1cc(Cl)ccc1Cl)C(Cl)(Cl)Cl (stereo not drawn),?,5.2µM*,?,5.2µM*,-66*
CCOC(=O)N1CCN(Cc2cc(Cl)c3cccnc3c2O)CC1,3.3µM*,0.82µM*,5.8µM*,0.46µM*,62
COc1ccc(NC(=O)C2CCN(Cc3cnn(-c4ccccc4)c3-n3cccc3)CC2)cc1OC,-15%,?,-16%,?,?
NC(=S)N=Nc1ccc(O)cc1,0%,21µM*,-2%,18µM*,0
Cc1ccc(C(=O)Nc2cccc(C(F)(F)F)c2)cc1NC(=O)c1c[nH]c2cc(C(F)(F)F)ccc2c1=O,12%,5.2µM*,7%,?,38
O=C(O)c1cccc(-n2sc3ccccc3c2=O)c1,-1%,?,-2%,?,-107*
CC(O)(c1ccc(F)c(F)c1)c1nc(-c2ccc(Cl)cc2)cs1 (stereo not drawn),23µM*,?,?,?,0
Cc1sc2nc(CSC(C)C(=O)N3CCOCC3)[nH]c(=O)c2c1C (stereo not drawn),12%,22%,29%,11%,10
Cc1ccc(S(=O)(=O)c2nc(-c3ccccc3Cl)oc2N2CCN(C)CC2)cc1,2%,?,-3%,23µM*,-66*
C=CCNC(=O)c1c(Cl)cnn1-c1ccc(C)cc1,4%,-1%,-11%,-2%,26
SMILES,HT1080 IDH1KD tx,DT40 TDP1 CPT,HT1080NT lethal,TDP1 cell noCPT,IL1B secr inh
CCOC(=O)Cn1nc(C)cc1NC(=O)c1cc(OC)c(OC)c(OC)c1,-8%,?,-29%,?,-78*
CC(C)CNC(=O)COC(=O)c1cc(S(=O)(=O)N2CCCCC2)ccc1N1CCOCC1,6%,-8%,1%,-16%,-15
CS/C(N)=N/N=C/c1c(O)ccc2ccccc12,?,?,-16%,3.7µM*,34
O=C(Cc1cc(=O)[nH]c(=O)[nH]1)NCc1ccc(Cl)cc1,0%,1%,-10%,1%,-11
Cc1cc(N2CCOCC2)nc2ccc(NC(=S)NCc3ccc4c(c3)OCO4)cc12,0%,?,-1%,18µM*,-12
COc1ccc(-c2nc3cnc(OC)nc3n(C3CC3)c2=O)cc1,nt,4%,nt,-18%,nt
O=C(c1ccco1)N1CCN(CC(O)Cn2c3ccccc3c3ccccc32)CC1 (stereo not drawn),?,18µM*,-30%,?,-24
Cc1ccc(OS(=O)(=O)c2ccccc2)c(/C=N/N=C2\NC(=O)C(C)S2)c1 (stereo not drawn),-24%,?,-2%,18µM*,-3
CCn1c(CNc2ccc(C(=O)O)cc2)nc2ccccc21,?,?,6%,?,36
FC(F)(F)c1cnc(/C=C/Nc2ccccc2Cl)c(Cl)c1,0%,-6%,-4%,-10%,17
COC(=O)CNC(=O)COC(=O)c1cc(SC)ccc1Cl,6%,10%,0%,4%,-5
Cc1cc(C(=O)CSc2nnc(-c3ccco3)o2)c(C)n1Cc1ccco1,0%,21µM*,-5%,23µM*,-4
CCOC(=O)C1=C(c2ccccc2)OC(N)=C(C#N)C1c1cccs1 (stereo not drawn),?,-26%,-2%,-13%,-9
COc1ccc(-c2csc(C(C)(O)c3ccc(F)c(F)c3)n2)cn1 (stereo not drawn),?,?,?,?,12
Cc1ccc2c(n1)sc1c(-c3ccc(Br)cc3)c(C#N)c(N)nc12,-27%,?,2%,18µM*,-3
COc1ccc(-c2[nH]c3ccccc3c2SCCNC(=O)c2ccc(S(=O)(=O)N(C)C)cc2)cc1,nt,3.3µM*,nt,2.6µM*,nt
CCOc1ccc2[nH]c3c(NCCN(CC)CC)ncnc3c2c1,?,13%,?,-1%,-96*
O=C(Nc1ccc(F)cc1F)c1ccc2c(c1)[nH]c(=O)n2Cc1ccc(F)cc1,-19%,?,-13%,-26%,23
CCC(OCC(O)CN1CCN(CCN2C(=O)c3cccc4cccc(c34)C2=O)CC1)c1ccccc1 (stereo not drawn),-23%,10µM*,-13%,6.5µM*,-92*
O=C(O)CCNS(=O)(=O)c1ccc2c(c1)OCCCO2,22%,0%,4%,7%,-11

# Assay outcomes: PubChem, National Center for Advancing Translational Sciences (NCATS)
